Measurements taken from PubChem BioAssay (Tox21).
Records with an inconclusive call do not appear. Calls of active or inactive are those of the source. Unless noted, calls follow the shape of the dose curve; as a rule, active = well fitted curve in the direction sought with a large enough effect in the repeat runs; inconclusive = weak or mixed curves; inactive = no such curve, though single readings can be large; an effect the other way counts as inactive or inconclusive.

How the values were obtained:
[1] = target: Thyrotropin receptor (Homo sapiens) (UniProt P16473); test: qHTS assay to identify small molecule agonists of the thyroid stimulating hormone receptor (TSHR) signaling pathway (AID 1224843; calls by dose curve; also: nearly all actives have a fitted effect of over 45% in size)
Sequence of Thyrotropin receptor (Homo sapiens) (P16473 whole entry, looked up): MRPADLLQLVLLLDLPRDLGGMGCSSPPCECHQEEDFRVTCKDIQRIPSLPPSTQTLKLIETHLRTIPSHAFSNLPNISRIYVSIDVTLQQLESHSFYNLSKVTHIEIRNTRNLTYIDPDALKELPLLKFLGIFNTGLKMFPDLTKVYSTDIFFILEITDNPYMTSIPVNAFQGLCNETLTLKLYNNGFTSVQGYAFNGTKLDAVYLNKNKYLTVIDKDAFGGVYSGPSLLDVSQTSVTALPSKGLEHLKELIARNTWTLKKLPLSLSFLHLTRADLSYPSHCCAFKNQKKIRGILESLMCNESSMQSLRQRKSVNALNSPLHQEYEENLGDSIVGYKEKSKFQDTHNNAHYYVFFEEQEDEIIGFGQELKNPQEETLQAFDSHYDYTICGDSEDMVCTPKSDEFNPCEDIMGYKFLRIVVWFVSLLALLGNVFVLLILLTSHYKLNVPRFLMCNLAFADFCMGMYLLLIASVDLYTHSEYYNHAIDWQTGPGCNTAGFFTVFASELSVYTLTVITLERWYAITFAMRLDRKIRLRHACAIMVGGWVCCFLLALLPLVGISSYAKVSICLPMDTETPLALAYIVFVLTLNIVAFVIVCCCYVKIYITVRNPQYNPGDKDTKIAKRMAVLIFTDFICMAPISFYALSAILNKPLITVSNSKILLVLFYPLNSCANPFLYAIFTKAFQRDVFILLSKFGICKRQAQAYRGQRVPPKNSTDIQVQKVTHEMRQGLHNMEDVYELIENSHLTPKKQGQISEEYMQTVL
Summary of the method: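 Using 15 concentrations per compound in triplicate, cAMP production was monitored in TSHR-HEK293 cells after 30 min compound incubation at RT; HTRF reagents followed, with fluorescence intensity recorded after 1 h.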

[2] = qHTS assay to identify small molecule agonists of the hypoxia (HIF-1) signaling pathway - cell viability counter screen (AID 1224844; calls by dose curve; also: nearly all actives have a fitted effect of over 50% in size)
Summary of the method: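 Cytotoxicity was measured in parallel with the HRE-driven beta-lactamase readout: after 17 hrs of compound exposure at 37C, HRE-bla ME-180 cells received CellTiter-Glo and luminescence was recorded 30 min later.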

[3] = qHTS assay to identify small molecule agonists of H2AX (AID 1224845; active = well fitted activation curve with a large enough effect in the signal ratio in the repeat runs, not every such curve was filed as active; the % refers to the signal ratio)
Summary of the method: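 Wild-type CHO-K1 cells plated overnight, then exposed 3 hr at 37C to compounds at 15 concentrations (0.76% DMSO). Lysed, then HTRF anti-pH2AX(S139)-cryptate/anti-H2AX-d2 detection after 24 hr at room temperature; emissions 665 and 620 nm.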

[4] = qHTS assay to identify small molecule agonists of the hypoxia (HIF-1) signaling pathway (AID 1224846; active = well fitted activation curve with a large enough effect in the signal ratio in the repeat runs, not every such curve was filed as active; the % refers to the signal ratio)
Summary of the method: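 Compounds from the Tox21 10K library, dissolved in DMSO, are tested for induction of a hypoxia response element–controlled beta-lactamase reporter in ME-180 cells. Exposure lasts 17 hrs at 37C after a 5 hr settling period, followed by CCF4-AM FRET substrate.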

[5] = qHTS assay to identify small molecule agonists of H2AX - cell viability counter screen (AID 1224847; calls by dose curve; also: top concentration of the series differs between compounds; nearly all actives have a fitted effect of over 30% in size)
Summary of the method: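 Counter-screen for viability: CellTiter-Glo ATP luminescence read after 3 h compound treatment (15-point titration, 0.76% DMSO final) of CHO-K1 cells at 37C, with 30 min room-temperature reagent incubation.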

[6] = qHTS assay to identify small molecule antagonists of the estrogen related receptor (ERR) signaling pathway from Tox21 library (AID 1224848); also: nearly all actives have a fitted effect of over 50% in size
Summary of the method: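 Tox21 10K compounds in DMSO tested for ERR pathway antagonism in NTP's ERR cell line; 18 h, 37 C exposure; ONE-Glo luminescence.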

[7] = qHTS assay to identify small molecule agonists of the estrogen related receptor (ERR) signaling pathway from Tox21 library (AID 1224849; calls by dose curve; also: nearly all actives have a fitted effect of over 15% in size); settings: ERR reporter cell line, ONE-Glo luciferase, 18 h; at 92.4 µM (top of the series) unless noted
Summary of the method: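 Cells carrying the ERR reporter were plated and allowed to settle for 6 h, exposed to library compounds for 18 h at 37 C, then lysed with ONE-Glo and luminescence measured.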

[8] = qHTS RealTime-Glo MT Cell Viability Assay in HepG2 cells - 24 hour (AID 1224867); also: nearly all actives have a fitted effect of over 50% in size
Summary of the method: (§1)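 HepG2 cells were seeded at 600 cells/well together with NanoLuc luciferase and a cell-permeant prosubstrate, preincubated 5 h at 37 C/5% CO2, then pin-dosed with compounds in DMSO. Nonlytic luminescence from viable cells was read at each time point.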

[9] = qHTS RealTime-Glo MT Cell Viability Assay in HEK293 cells - 32 hour (AID 1224868); also: top concentration of the series differs between compounds; nearly all actives have a fitted effect of over 50% in size
Summary of the method: (§2)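 HEK293 cells were seeded at 600 cells/well together with NanoLuc luciferase and cell-permeant prosubstrate, preincubated 5 h at 37 C/5% CO2, then given compound in DMSO by pintool. Luminescence from viable-cell prosubstrate reduction was read repeatedly over 40 h.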

[10] = A CellTox Green Cytotoxicity Assay to monitor cytotoxicity in HEK293 cells - 0 hour (AID 1224869); also: nearly all actives have a fitted effect of over 50% in size
Summary of the method: (§3)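 Cells (HEK293, 600/well) and dye reagent are dispensed together. After 5 h at 37 C, 23 nL compound is pinned in. Plates stay at 37 C for 40 h with fluorescence read at 0h, 8h, 16h, 24h, 32h and 40h.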

[11] = qHTS RealTime-Glo MT Cell Viability Assay in HepG2 cells - 40 hour (AID 1224870); also: nearly all actives have a fitted effect of over 50% in size
Summary of the method: (§4)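 HepG2 cells mixed with RealTime-Glo MT reagents (NanoLuc plus cell-permeant prosubstrate) were seeded at 600 cells/well, incubated 5 h at 37 C/5% CO2, then pinned with compounds in DMSO; nonlytic luminescence tracked viability during 40 h treatment.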

[12] = A CellTox Green Cytotoxicity Assay to monitor cytotoxicity in HEK293 cells - 40 hour (AID 1224871); also: nearly all actives have a fitted effect of over 45% in size
Summary of the method: as §3

[13] = qHTS RealTime-Glo MT Cell Viability Assay in HEK293 cells - 16 hour (AID 1224872)
Summary of the method: as §2

[14] = qHTS RealTime-Glo MT Cell Viability Assay in HepG2 cells - 8 hour (AID 1224873); also: nearly all actives have a fitted effect of over 55% in size
Summary of the method: as §4

[15] = qHTS RealTime-Glo MT Cell Viability Assay in HEK293 cells - 40 hour (AID 1224874); settings: RealTime-Glo luminescence; max response: hits give low values; also: nearly all actives have a fitted effect of over 50% in size
Summary of the method: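 Real-time viability in HEK293: signal arises when living cells convert a prosubstrate for NanoLuc in the medium, so luminescence tracks viable cell number. Compound (23 nL, DMSO) added 5 h post-seeding; kinetic reads at 0–40 h, 37 C.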

[16] = A CellTox Green Cytotoxicity Assay to monitor cytotoxicity in HEK293 cells - 24 hour (AID 1224875); also: nearly all actives have a fitted effect of over 45% in size
Summary of the method: as §3

[17] = A CellTox Green Cytotoxicity Assay to monitor cytotoxicity in HepG2 cells - 16 hour (AID 1224876); also: nearly all actives have a fitted effect of over 45% in size
Summary of the method: (§5)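 Cells and non-lytic dye reagent are dispensed together (600 HepG2 cells/well) and incubated 5 h before DMSO compound transfer. Kinetic fluorescence is then recorded in the same wells during 40 h at 37 C.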

[18] = qHTS RealTime-Glo MT Cell Viability Assay in HepG2 cells - 32 hour (AID 1224877); also: nearly all actives have a fitted effect of over 55% in size
Summary of the method: as §1

[19] = A CellTox Green Cytotoxicity Assay to monitor cytotoxicity in HepG2 cells - 24 hour (AID 1224878); also: nearly all actives have a fitted effect of over 45% in size
Summary of the method: as §5

[20] = A CellTox Green Cytotoxicity Assay to monitor cytotoxicity in HepG2 cells - 40 hour (AID 1224879); also: nearly all actives have a fitted effect of over 40% in size
Summary of the method: as §5
% is scaled to controls: 0 for no effect and ±100 for the full control effect.

On1nnc2ccccc21
inactive: Potency [1] | outcome [2] | outcome [3] | outcome [4] | Potency [5] | Potency [6] | activity change, positive = activation [7] 9.52% | outcome [8] | Potency [9] | outcome [10] | outcome [11] | Potency [12] | Potency [13] | outcome [14] | max response [15] -15.2% | outcome [16] | outcome [17] | outcome [18] | outcome [19] | Potency [20]

CCCCCCCCOS(=O)(=O)O
inactive: Potency [1] | outcome [2] | outcome [3] | outcome [4] | Potency [5] | Potency [6] | activity change, positive = activation [7] 6.25% | outcome [8] | Potency [9] | outcome [10] | outcome [11] | Potency [12] | Potency [13] | outcome [14] | max response [15] 2.61% | outcome [16] | outcome [17] | outcome [18] | outcome [19] | Potency [20]

COC(=O)CCc1ccc(OCC(O)CNC(C)C)cc1 (stereo not drawn)
inactive: Potency [1] | outcome [2] | outcome [3] | outcome [4] | Potency [5] | Potency [6] | activity change, positive = activation [7] 8.83% [at 42.5 µM] | outcome [8] | Potency [9] | outcome [10] | outcome [11] | Potency [12] | Potency [13] | outcome [14] | max response [15] 5.47% | outcome [16] | outcome [18] | outcome [19] | Potency [20]

CC(C)CC(=O)O
inactive: Potency [1] | outcome [2] | outcome [3] | outcome [4] | Potency [5] | Potency [6] | activity change, positive = activation [7] 4.14% | outcome [8] | outcome [10] | outcome [11] | Potency [12] | Potency [13] | outcome [14] | max response [15] 6.56% | outcome [16] | outcome [17] | outcome [19] | Potency [20]

O=C(O)c1cc(Cl)cc([N+](=O)[O-])c1Cl
inactive: Potency [1] | outcome [2] | outcome [3] | outcome [4] | Potency [5] | Potency [6] | activity change, positive = activation [7] -9.65% | outcome [8] | Potency [9] | outcome [10] | outcome [11] | Potency [12] | Potency [13] | outcome [14] | max response [15] 21% | outcome [16] | outcome [17] | outcome [18] | outcome [19] | Potency [20]

CC1COc2ccccc2N1 (stereo not drawn)
inactive: Potency [1] | outcome [2] | outcome [3] | outcome [4] | Potency [5] | Potency [6] | activity change, positive = activation [7] 13.7% | outcome [8] | outcome [10] | Potency [12] | Potency [13] | outcome [14] | outcome [16] | outcome [17] | outcome [18] | outcome [19] | Potency [20]

COC(=O)c1ccccc1C(=O)c1ccc(OCCN2CCCCC2)cc1
inactive: Potency [1] | outcome [2] | outcome [3] | outcome [4] | Potency [5] | Potency [6] | activity change, positive = activation [7] 1.12% [at 42.5 µM] | outcome [8] | Potency [9] | outcome [10] | Potency [12] | Potency [13] | outcome [14] | max response [15] -12% | outcome [16] | outcome [17] | outcome [18] | outcome [19] | Potency [20]

C=C(C)C(=O)OCCNC(C)(C)C
inactive: Potency [1] | outcome [2] | outcome [3] | outcome [4] | Potency [5] | Potency [6] | activity change, positive = activation [7] -2.14% | outcome [8] | Potency [9] | outcome [10] | outcome [11] | Potency [12] | Potency [13] | outcome [14] | max response [15] 0.848% | outcome [16] | outcome [17] | outcome [19] | Potency [20]

C[Si](C)(C)C
inactive: Potency [1] | outcome [2] | outcome [3] | outcome [4] | Potency [5] | Potency [6] | activity change, positive = activation [7] -1.98% | outcome [8] | Potency [9] | outcome [10] | outcome [11] | Potency [12] | outcome [14] | max response [15] 7.29% | outcome [16] | outcome [17] | outcome [18] | outcome [19] | Potency [20]

CC(COC(C)(C)C)OCCCO (stereo not drawn)
inactive: Potency [1] | outcome [2] | outcome [3] | outcome [4] | Potency [5] | Potency [6] | activity change, positive = activation [7] 3.31% | outcome [8] | outcome [10] | outcome [11] | Potency [12] | Potency [13] | outcome [14] | outcome [16] | outcome [17] | Potency [20]

COC(=O)C1CC(=O)C(C(=O)OC)CC1=O (stereo not drawn)
inactive: activation [1] -7.69% [at 8.39 µM] | activity change, negative = cytotoxicity [2] 4.68% [at 6.97 µM] | activation (H2AX phosphorylation) [3] 1.21% [at 14 µM] | activation [4] 0.935% [at 7.01 µM] | activity change, negative = cytotoxicity [5] -2.76% [at 14 µM] | activity, negative = inhibition [6] -0.445% [at 8.39 µM] | activity change, positive = activation [7] -0.229% [at 8.39 µM] | activity change, negative = cytotoxicity [8] 1.03% [at 6.97 µM] | activity change, negative = cytotoxic [9] 1.1% [at 6.97 µM] | cytotoxicity [10] -3.09% [at 6.97 µM] | cytotoxicity increase [12] 1.85% [at 6.97 µM] | activity change, negative = cytotoxicity [13] 7.32% [at 6.97 µM] | viability change, negative = cytotoxic [14] -14.8% [at 6.97 µM] | max response [15] -0.164% | activity change [16] 2.42% [at 6.97 µM] | cytotoxicity increase [17] -5.58% [at 6.97 µM] | cytotoxicity [19] -7.82% [at 6.97 µM] | cytotoxicity increase [20] -13.2% [at 6.97 µM]

BrCCCCCBr
inactive: Potency [1] | outcome [2] | outcome [3] | outcome [4] | Potency [5] | Potency [6] | activity change, positive = activation [7] 6.39% | outcome [8] | Potency [9] | outcome [10] | outcome [11] | Potency [12] | Potency [13] | outcome [14] | max response [15] 19.9% | outcome [16] | outcome [17] | outcome [18] | outcome [19] | Potency [20]

CNC(=O)[C@H]1O[C@@H](n2cnc3c(NCc4cc(Cl)ccc4OCc4cc(C)no4)ncnc32)[C@H](O)[C@@H]1N
inactive: Potency [1] | outcome [2] | outcome [3] | outcome [4] | Potency [5] | Potency [6] | activity change, positive = activation [7] -1.8% | outcome [8] | Potency [9] | outcome [10] | outcome [11] | Potency [12] | Potency [13] | outcome [14] | max response [15] 0.414% | outcome [16] | outcome [17] | Potency [20]
